Results reported in the supplement of paper PMC10849652.
Of roughly 7,900 targets only a part is listed; those with a hit were picked by preference. About 0.6% of all pairs of compound and target were hits.

Compound: CCn1cc(-c2ccnc3[nH]c(-c4cccc(CN(C)C)c4)cc23)c(-c2ccc(NC(=O)N(C)C)cc2)n1
Experiment: log2 fold change, soluble protein after heating vs DMSO (PISA); higher = thermal stabilisation; K562 cells, 10 uM, 30 min; active = over 0.2 and 3.5 SD of the protein, either way, in both replicates (recomputed)
How it was run: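 Soluble protein was defined as the supernatant after 21,000xg for 90 min. It came from K562 cells at 2×10^6 cells/mL given 10 μM compound for 30 min, heated in aliquots for 3 min across 48°C-58°C, pooled, and extracted in PBS with 0.5% NP-40 at 4°C, and was quantified by TMTpro 16plex LC-MS/MS with equalised channel sums. Thermal stability against control samples, from duplicates, is reported as log2 fold change.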

Chain of UniProt Q9NWU1 (Q9NWU1 whole entry, looked up): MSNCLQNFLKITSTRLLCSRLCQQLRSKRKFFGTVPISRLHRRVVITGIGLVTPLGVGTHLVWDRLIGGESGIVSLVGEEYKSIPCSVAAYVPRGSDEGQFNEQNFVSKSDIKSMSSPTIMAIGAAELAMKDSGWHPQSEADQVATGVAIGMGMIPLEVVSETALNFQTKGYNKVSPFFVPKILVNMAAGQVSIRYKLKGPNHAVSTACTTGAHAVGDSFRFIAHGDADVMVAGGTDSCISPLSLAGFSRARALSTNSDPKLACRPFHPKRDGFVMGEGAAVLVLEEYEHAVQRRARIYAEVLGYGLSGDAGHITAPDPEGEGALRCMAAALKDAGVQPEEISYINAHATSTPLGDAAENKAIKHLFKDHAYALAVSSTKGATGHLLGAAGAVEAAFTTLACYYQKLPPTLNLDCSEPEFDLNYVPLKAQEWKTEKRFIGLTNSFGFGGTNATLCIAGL
Chain of UniProt Q9BUK6 (Q9BUK6 whole entry, looked up): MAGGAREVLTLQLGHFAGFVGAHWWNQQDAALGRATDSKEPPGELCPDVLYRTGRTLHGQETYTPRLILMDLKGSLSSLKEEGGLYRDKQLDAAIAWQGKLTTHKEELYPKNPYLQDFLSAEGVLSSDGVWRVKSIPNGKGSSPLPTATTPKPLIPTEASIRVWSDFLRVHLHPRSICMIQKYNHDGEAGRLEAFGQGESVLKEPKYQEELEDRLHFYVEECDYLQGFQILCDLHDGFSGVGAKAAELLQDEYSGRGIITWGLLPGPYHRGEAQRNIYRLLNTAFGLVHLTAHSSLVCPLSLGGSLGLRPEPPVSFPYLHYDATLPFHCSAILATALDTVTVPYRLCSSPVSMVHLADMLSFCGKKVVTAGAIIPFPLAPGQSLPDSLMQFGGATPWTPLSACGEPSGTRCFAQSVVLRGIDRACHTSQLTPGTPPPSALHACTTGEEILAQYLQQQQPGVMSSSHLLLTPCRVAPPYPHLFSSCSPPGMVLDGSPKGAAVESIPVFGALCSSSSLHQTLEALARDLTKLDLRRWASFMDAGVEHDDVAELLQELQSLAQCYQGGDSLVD
Chain of UniProt Q9UI09 (Q9UI09 whole entry, looked up): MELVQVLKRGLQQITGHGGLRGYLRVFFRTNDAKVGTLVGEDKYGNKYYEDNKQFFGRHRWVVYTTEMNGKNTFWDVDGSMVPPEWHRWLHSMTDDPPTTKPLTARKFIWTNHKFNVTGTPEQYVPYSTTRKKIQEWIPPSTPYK
Chain of UniProt O15460 (O15460 whole entry, looked up): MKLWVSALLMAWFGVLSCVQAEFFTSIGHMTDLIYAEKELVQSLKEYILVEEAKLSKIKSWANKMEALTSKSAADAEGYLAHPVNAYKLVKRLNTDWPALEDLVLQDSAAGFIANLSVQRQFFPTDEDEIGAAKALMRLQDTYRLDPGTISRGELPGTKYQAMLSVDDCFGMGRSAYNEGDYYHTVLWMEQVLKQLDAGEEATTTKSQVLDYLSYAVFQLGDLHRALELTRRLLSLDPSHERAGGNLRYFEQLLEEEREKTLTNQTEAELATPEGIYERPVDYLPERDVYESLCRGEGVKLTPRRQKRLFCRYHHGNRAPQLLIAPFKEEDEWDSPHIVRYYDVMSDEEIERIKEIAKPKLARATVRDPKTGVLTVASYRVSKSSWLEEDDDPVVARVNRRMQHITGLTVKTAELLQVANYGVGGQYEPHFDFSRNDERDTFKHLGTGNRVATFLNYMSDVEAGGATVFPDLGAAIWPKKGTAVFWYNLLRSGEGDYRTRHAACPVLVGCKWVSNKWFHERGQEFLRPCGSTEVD
Chain of UniProt P00846 (P00846 whole entry, looked up): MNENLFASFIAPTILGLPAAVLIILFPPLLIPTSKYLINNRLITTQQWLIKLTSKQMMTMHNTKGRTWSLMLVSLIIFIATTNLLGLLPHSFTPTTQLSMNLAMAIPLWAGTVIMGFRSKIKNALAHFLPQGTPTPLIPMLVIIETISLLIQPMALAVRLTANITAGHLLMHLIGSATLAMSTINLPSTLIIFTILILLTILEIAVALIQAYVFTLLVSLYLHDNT
Chain of UniProt Q9HAN9 (Q9HAN9 whole entry, looked up): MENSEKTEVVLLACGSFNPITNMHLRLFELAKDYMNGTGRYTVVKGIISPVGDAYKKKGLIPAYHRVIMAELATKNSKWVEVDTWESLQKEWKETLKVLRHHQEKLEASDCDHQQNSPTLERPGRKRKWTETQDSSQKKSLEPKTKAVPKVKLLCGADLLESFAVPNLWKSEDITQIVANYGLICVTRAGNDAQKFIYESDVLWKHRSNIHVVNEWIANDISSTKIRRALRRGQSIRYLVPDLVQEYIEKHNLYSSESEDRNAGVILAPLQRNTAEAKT
Chain of UniProt Q12986 (Q12986 whole entry, looked up): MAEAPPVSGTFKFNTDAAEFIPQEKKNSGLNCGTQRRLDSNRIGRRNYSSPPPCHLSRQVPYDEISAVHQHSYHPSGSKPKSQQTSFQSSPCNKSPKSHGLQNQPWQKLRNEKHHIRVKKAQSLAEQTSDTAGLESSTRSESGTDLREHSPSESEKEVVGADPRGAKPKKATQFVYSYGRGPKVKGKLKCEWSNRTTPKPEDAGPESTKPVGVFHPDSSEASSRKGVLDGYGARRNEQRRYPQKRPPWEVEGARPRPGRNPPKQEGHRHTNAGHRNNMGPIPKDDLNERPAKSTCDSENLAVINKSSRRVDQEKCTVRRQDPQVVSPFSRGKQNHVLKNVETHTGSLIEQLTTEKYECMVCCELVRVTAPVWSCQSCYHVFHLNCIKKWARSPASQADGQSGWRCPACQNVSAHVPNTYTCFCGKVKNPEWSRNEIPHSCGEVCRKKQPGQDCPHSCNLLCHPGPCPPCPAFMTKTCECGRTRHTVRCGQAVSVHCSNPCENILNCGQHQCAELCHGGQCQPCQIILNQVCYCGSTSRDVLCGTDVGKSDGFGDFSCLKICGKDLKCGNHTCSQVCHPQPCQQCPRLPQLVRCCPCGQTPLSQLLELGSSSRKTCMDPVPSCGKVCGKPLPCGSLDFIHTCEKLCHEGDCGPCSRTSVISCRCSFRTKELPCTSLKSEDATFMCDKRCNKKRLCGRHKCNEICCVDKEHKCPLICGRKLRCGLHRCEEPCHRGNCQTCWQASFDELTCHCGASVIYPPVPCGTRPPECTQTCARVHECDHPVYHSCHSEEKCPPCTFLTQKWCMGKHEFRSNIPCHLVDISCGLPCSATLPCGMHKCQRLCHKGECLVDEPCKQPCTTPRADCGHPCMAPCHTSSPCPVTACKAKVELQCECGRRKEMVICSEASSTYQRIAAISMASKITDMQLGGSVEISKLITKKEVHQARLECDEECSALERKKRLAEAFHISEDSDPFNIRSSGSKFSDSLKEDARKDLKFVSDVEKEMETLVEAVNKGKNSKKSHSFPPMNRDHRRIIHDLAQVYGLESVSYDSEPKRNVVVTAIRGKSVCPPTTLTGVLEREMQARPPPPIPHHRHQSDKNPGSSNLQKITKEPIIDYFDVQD
Chain of UniProt Q8WV92 (Q8WV92 whole entry, looked up): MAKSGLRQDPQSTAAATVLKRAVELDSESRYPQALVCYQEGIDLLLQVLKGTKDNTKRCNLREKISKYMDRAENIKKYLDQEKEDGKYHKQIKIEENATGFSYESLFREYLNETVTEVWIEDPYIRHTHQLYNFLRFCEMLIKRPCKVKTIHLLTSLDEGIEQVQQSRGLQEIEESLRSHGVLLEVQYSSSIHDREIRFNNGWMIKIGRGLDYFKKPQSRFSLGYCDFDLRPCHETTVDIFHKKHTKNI
Chain of UniProt P49914 (P49914 whole entry, looked up): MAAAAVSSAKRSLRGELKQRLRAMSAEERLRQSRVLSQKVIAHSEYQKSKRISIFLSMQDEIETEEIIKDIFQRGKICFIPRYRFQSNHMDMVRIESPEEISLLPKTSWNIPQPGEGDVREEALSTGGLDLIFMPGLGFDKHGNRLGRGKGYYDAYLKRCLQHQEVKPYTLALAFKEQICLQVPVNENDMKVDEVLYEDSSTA
Chain of UniProt Q13423 (Q13423 whole entry, looked up): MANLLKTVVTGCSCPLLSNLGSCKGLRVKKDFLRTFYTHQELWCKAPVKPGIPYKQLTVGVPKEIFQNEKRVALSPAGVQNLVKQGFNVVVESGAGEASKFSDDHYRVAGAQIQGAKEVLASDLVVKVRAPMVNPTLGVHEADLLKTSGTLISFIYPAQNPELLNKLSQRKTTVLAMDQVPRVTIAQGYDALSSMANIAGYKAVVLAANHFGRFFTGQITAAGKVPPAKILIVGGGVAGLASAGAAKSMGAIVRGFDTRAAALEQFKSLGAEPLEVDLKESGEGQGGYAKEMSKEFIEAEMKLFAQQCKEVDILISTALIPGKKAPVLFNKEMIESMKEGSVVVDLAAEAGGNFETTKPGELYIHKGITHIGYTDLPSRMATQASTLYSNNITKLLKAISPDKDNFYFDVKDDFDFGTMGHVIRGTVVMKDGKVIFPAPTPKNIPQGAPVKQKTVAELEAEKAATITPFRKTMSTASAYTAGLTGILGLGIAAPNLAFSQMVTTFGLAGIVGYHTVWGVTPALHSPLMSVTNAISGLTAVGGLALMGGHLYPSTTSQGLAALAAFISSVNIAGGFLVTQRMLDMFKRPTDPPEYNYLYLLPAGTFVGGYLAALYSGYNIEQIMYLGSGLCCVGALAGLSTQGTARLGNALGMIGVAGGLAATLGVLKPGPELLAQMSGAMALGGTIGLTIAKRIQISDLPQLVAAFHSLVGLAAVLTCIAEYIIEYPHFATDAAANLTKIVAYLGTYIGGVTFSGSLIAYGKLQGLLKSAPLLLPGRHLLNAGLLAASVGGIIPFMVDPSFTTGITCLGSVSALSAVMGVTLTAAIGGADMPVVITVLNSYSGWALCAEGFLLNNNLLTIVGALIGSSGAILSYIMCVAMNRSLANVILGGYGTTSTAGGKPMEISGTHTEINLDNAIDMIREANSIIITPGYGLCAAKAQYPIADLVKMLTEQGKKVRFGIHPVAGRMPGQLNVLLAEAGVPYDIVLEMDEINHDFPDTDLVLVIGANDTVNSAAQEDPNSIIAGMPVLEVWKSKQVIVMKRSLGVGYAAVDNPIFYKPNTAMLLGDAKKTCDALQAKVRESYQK

log2 fold change, inactive:
NELFB isoform 2 (UniProt Q8WX92) -0.012
MRPL50 (UniProt Q8N5N7) -0.044
MRPL46 (UniProt Q9H2W6) -0.04
NOP56 (UniProt O00567) 0.066
MTHFS (UniProt P49914) 0.02
MKNK1 (UniProt Q9BUB5) -0.101
NMNAT1 (UniProt Q9HAN9) 0.098
MT-ATP6 (UniProt P00846) -0.152
NFATC3 (UniProt Q12968) -0.038
NELFA (UniProt Q9H3P2) -0.139
OSTM1 (UniProt Q86WC4) -0.215
NDUFS8 (UniProt O00217) -0.043
MITD1 (UniProt Q8WV92) 0.057
NFX1 (UniProt Q12986) 0.232
NBN (UniProt O60934) 0.002
NDUFS7 (UniProt O75251) -0.005
NA, A0A096LPI6 0.029
NSMCE2 (UniProt Q96MF7) 0.079
NIPSNAP2 (UniProt O75323) -0.115
MRPS10 (UniProt P82664) 0.045
NNT (UniProt Q13423) -0.073
NEU1 (UniProt Q99519) 0.052
NOL11 (UniProt Q9H8H0) -0.027
MRPS25 (UniProt P82663) -0.295
MRPS5 (UniProt P82675) -0.05
NMT2 (UniProt O60551) -0.098
NEDD4L (UniProt Q96PU5) -0.09
NR2C2 isoform 2 (UniProt P49116) 0.049
P4HA2 (UniProt O15460) 0.138
OSTC (UniProt Q9NRP0) 0.039
NFATC2 (UniProt Q13469) -0.197
PAFAH1B2 (UniProt P68402) -0.087
NA, A0A0B4J2A0 -0.055
OXSM (UniProt Q9NWU1) -0.003
NDUFA12 (UniProt Q9UI09) -0.173
NOP58 (UniProt Q9Y2X3) 0.192
MSTO1 (UniProt Q9BUK6) -0.119
MRPS27 isoform 2 (UniProt Q92552) -0.046
MYL12B (UniProt O14950) -0.064
